# A selection: hits, their analogues and other compounds. The true share with any hit is near 8.7%.
# Pf growth 48h = Primary qHTS for delayed death inhibitors of the malarial parasite plastid, 48 hour incubation; P. falciparum luciferase growth in erythrocytes, 48 h; Potency, µM (series often up to 28.7 µM), for the others: at the highest dose activity change, negative = inhibition, usual class: inhibitors; hit rate 5.9% among 310,000
#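 Luminescence readout; reporter = integrated firefly luciferase in P. falciparum. RBC culture at 2% hematocrit, 0.1% parasitemia final, 37 C/5% CO2; decreased signal taken as growth inhibition.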
# Pf growth 96h = Primary qHTS for delayed death inhibitors of the malarial parasite plastid, 96 hour incubation; P. falciparum luciferase reporter growth, 96 h; Potency, µM (top dose mostly 28.7 µM), for inactives: top-dose activity change, negative = inhibition, actives largely listed as inhibitors; hit rate 6.9% among 320,000
#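 Compounds incubated with erythrocytes infected by luciferase-expressing P. falciparum (2% hematocrit, 0.05% parasitemia final) for 96 hours, 37 C in 5% CO2. Growth inhibition scored as decreased luciferase luminescence.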
# VACV mCherry inh = qHTS for Stage-Specific Inhibitors of Vaccinia Orthopoxvirus: mCherry Reporter Primary qHTS; Potency, µM (highest dose often 36.5 µM), for the others: top-dose activity change, negative = inhibition, hits mostly inhibitors; hit rate 0.63% among 310,000; Vaccinia virus mCherry reporter infection, fluorescence; calls by dose curve; tested in A549 cells; note: nearly all actives have a fitted effect of over 35% in size
# Vaccinia Venus = qHTS for Stage-Specific Inhibitors of Vaccinia Orthopoxvirus: Venus Reporter Primary qHTS; Potency, µM (top dose mostly 36.5 µM), inactives show at the highest dose activity change, negative = inhibition, hits mostly inhibitors; hit rate 0.46% among 330,000; Vaccinia virus Venus reporter expression, fluorescence; calls by dose curve; tested in A549 cells; note: nearly all actives have a fitted effect of over 30% in size
# AMA1-RON2 inh = qHTS for Inhibitors of AMA1-RON; Towards Development of Antimalarial Drug Lead: Primary Screen. AlphaScreen AMA1-biotinylated RON2 peptide binding. Potency, µM (highest dose often 58.2 µM), for inactives: top-dose activity change, negative = inhibition, hits mostly inhibitors. hit rate 0.2% among 360,000. AID 720542, 2013;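 note: 0% = vehicle wells and -100% = peptide control; nearly all actives have a fitted effect of over 45% in size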
#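 AMA1 (3D7) with his tag at 25 nM final met compounds first, then biotinylated RON2 peptide at 25 nM; detection used donor plus acceptor beads, 10 µg/mL apiece, read by AlphaScreen after 30 min at room temperature.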
# Numbers without * were called inactive; i = inactive; ? = inconclusive; . = no result given; [ ] = dose if it differs, or a comment. Unless noted, calls come from the whole dose curve; as a rule, active = well fitted curve in the direction sought with a large enough effect; inconclusive = small, poorly fitted or top-dose-only effect, or another doubt; inactive = no such curve, though single readings can be large; an effect the other way counts as inactive or inconclusive. Unless noted, % is set by controls: 0 for no effect and ±100 for the full control effect; potency is the fitted concentration of half-maximal effect.
SMILES,Pf growth 48h,Pf growth 96h,VACV mCherry inh,Vaccinia Venus,AMA1-RON2 inh
ClC(/C=N/n1cnnc1)=C/c1ccccc1,12µM*,12µM*,-27%,-26%,-12%
CC(=O)Nc1nonc1-c1nnc(SCc2ccc(Cl)cc2)n1C,.,.,1%,-11%,.
CC1CN(c2nc(-c3ccc(Br)cc3)nnc2-c2ccccc2)CC(C)N1 (stereo not given),?,8.3µM*,?,?,-1%
COc1cccc(C(=O)O/N=C(\N)Cc2ccc(Cl)cc2)c1,10µM*,139%,i,-6%,-7%
CN(N=Cc1ccccc1O)c1ccc2ccccc2n1,.,.,-13%,-25%,107%
C/C(=N\Nc1ccc2nncn2n1)c1ccccn1,?,?,?,?,7%
COc1cc(NC(=O)c2ccc(-c3cccc([N+](=O)[O-])c3)o2)ccc1NC(=O)C(C)C,10µM*,-13%,-19%,?,11%
C=C1CCC[C@]2(C)C[C@H]3OC(=O)C(CN[C@@H](C)c4ccccc4)[C@H]3CC12 (stereo not given in full),?,?,?,?,2%
CCOc1ccc(-c2nnc(SCC(=O)NC(C)(C)C)nc2-c2ccc(OCC)c(OC)c2)cc1OC,2.3µM*,?,i,-19%,-11%
Cc1ccc(/C=C/C(=O)Nc2ccc(Cl)cc2Cl)cc1,.,.,-1%,14%,.
C=C1C(=O)[C@]23C[C@H]1CCC2[C@@]1(C)C(C[C@@H]3O)[C@](C)(C(=O)OC)CC[C@@H]1O (stereo not given in full),.,.,8.9µM*,?,23%
COc1cc(=O)n2c(c1C(=O)N(C)Cc1nonc1C)CCN(Cc1cc(C)ccc1C)CC2,.,.,-14%,-7%,.
CCOC(=O)C1=C(CC)OC(N)=C(C#N)C1c1ccsc1 (stereo not given),-7%,13µM*,i,-1%,-2%
Cc1ccccc1OCC(=O)NCC(=O)OCc1ccc2ccccc2c1,.,.,38%,-5%,.
CCn1cc([N+](=O)[O-])c(C(=O)N2N=C(c3ccc(OC)cc3OC)CC2c2ccccc2O)n1 (stereo not given),?,10µM*,-2%,-24%,-9%
NC(=O)NN=C1c2cc(S(=O)(=O)N3CCOCC3)ccc2-c2ccc(S(=O)(=O)N3CCOCC3)cc21,.,.,-1%,-18%,.
NC(=S)N/N=C\c1ccc(-c2cccc(Cl)c2Cl)o1,.,?,.,6.3µM*,3%
CC1=C(C(=O)OCC2CCCO2)C(c2ccccc2)NC(=O)N1 (stereo not given),18%,19%,-6%,-13%,-5%
COc1ccc2cc(CN(C(=O)Nc3ccccc3OC)C3CCCC3)c(=O)[nH]c2c1,2.3µM*,17%,-27%,-13%,2%
Cn1c(N2CCN(C(c3ccccc3)c3ccccc3)CC2)nc2ccccc21,?,13µM*,-8%,-22%,-16%
Brc1ccc(CN2CCc3nc(Nc4ccccc4)ncc3C2)s1,.,.,-15%,-19%,.
Cc1ccc(C2(c3ccccc3)NC(=O)N(CC(=O)NCc3ccco3)C2=O)cc1C (stereo not given),?,5.9µM*,.,.,-7%
COc1cc(CN2C(=O)CC[C@@H]3CN(Cc4ccccn4)CC[C@@H]32)cc(OC)c1OC,.,.,-7%,1%,.
Cc1nn(-c2ccccc2)c2nc(N)c(C#N)c(-c3ccc(O)c(O)c3)c12,0%,0%,?,?,2%
Cc1ccc(-c2csc3nc(-c4ccncc4)[nH]c(=O)c23)cc1,-5%,4%,-5%,-5%,2%
SMILES,Pf growth 48h,Pf growth 96h,VACV mCherry inh,Vaccinia Venus,AMA1-RON2 inh
CN(C1CCCCC1)S(=O)(=O)c1ccc2c(c1)c(=O)c(C(=O)NCCN1CCCC1)cn2C,.,?,-9%,-9%,14%
Cc1cc(C)c(S(=O)(=O)Nc2cc(SCC(=O)O)c(O)c3ccccc23)cc1C,10µM*,2.6µM*,-1%,-1%,-20%
O=C(c1ccc(S(=O)(=O)Cc2ccccc2F)c([N+](=O)[O-])c1)N1CCCCCC1,?,?,?,-13%,-11%
CCOC(=O)c1ccccc1NC(=O)COc1coc(CN2CCc3ccccc32)cc1=O,?,12µM*,-21%,-24%,?
Cc1c(OCC(=O)NCc2cccnc2)ccc2c3c(c(=O)oc12)CCCC3,-10%,13µM*,.,.,-2%
O=C(Nc1cccc(-n2cnnn2)c1)c1cccc(Cl)c1,-3%,18%,.,.,5%
COc1ccccc1OC(C)C(=O)Nc1cccc(-c2nc3ccccc3o2)c1 (stereo not given),.,.,-9%,1%,.
COc1cccc(CNc2nc3ccccc3c3nc(-c4cccc(C)c4)nn23)c1,.,.,i,-14%,.
O=C(Nc1cccc(S(=O)(=O)N2CCOCC2)c1)C1CCCN(C(=O)c2ccc(Cl)cc2)C1 (stereo not given),?,10µM*,-12%,-15%,-10%
COc1ccc(NC(=O)CC2Oc3ccc(C)cc3NC2=O)cc1 (stereo not given),.,?,-2%,-5%,-1%
NC(=O)c1ccc2nc(NC(=O)c3ccc(N)cc3)sc2c1,81%,12µM*,-4%,-19%,11%
CC1CN(C(=O)CCC(=O)NCc2cccs2)c2cc(Cl)ccc2O1 (stereo not given),.,.,-10%,-4%,.
N#CC1=C(N)NC(SCC(=O)Nc2ccccc2)=C(C#N)C12CCCCC2,?,13µM*,?,-25%,32%
CSc1cccc(NC(=O)CN(C)S(=O)(=O)c2cnc[nH]2)c1,26%,?,-12%[7.34 µM],-9%[7.34 µM],5µM*
Cc1ccc(-n2nc(C)c3nc(CCC(=O)Nc4cccc(C)c4C)c(=O)n(C)c32)cc1,.,.,-13%,-16%,.
C=CCNC(=O)/C(C#N)=C/c1c(N(Cc2ccccc2)Cc2ccccc2)nc2ccccn2c1=O,5.2µM*,9.3µM*,-26%,-26%,0%
Cc1ccccc1Nc1ccc2nonc2c1[N+](=O)[O-],12%,6.6µM*,.,.,-6%
COc1ccc(C(=O)NC2CCN(CC(=O)NC3CCCCC3)CC2)cc1,22%,5%,-1%,-14%,-1%
C/C(Cn1nnc([N+](=O)[O-])n1)=N\NC(=O)c1cccc(Cl)c1,?,12µM*,?,?,7%
CN(CC(=O)O)S(=O)(=O)c1cc(Cl)ccc1Cl,21%,-5%,-6%,-3%,7%
